# Reference: the supplement of paper PMC7858590
# Where “and” joins values, the source holds several entries; their conditions need not be identical. Equal entries are not always repeated.
# System: human monocyte-derived macrophages (polarized)
# Test: cell shape (eccentricity) Z-score vs DMSO control; higher = more elongated, M2-like morphology
# Settings: 5 µM; 24 h; macrophage state: M1-polarized (IFNg + TNFa), cytokines present during treatment
# Method: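 Primary-screen hits were rescreened on polarized hMDMs with the differentiating cytokines (IL-4 + IL-13 or IFNg + TNFa) kept in the medium during treatment with compound at 5 uM for 24 h. The eccentricity Z-score vs DMSO wells is averaged over experiments.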
row,Structure (SMILES),cell shape (Z-score)
1,[O-][NH2+]c1ccc(O)c2ncccc12,-6.06
2,Cc1onc(-c2ccccc2Cl)c1C(=O)N[C@@H]1C(=O)N2[C@@H]1SC(C)(C)[C@@H]2C(=O)O,-5.49
3,O=c1cc(-c2ccc(O)cc2)oc2cc(O)cc(O)c12,0.0357
4,C#Cc1cccc(Nc2ncnc3cc(OCCOC)c(OCCOC)cc23)c1,11.8
5,CC1=CC(=O)CC2C1(C)CCC(C)C2(C)CC/C(C)=C\C(=O)O (stereo not given),-1.21
6,O=C(CCc1ccc(O)cc1)c1c(O)cc(O)cc1O,-3.42
7,Nc1ncnc2n[nH]c(Nc3ccc(F)cc3)c12,3.71
8,CNC(=O)c1cc(Oc2ccc(NC(=O)Nc3ccc(Cl)c(C(F)(F)F)c3)c(F)c2)ccn1,12.1
9,CCn1c(=O)c2c(nc(/C=C/c3ccc(OC)c(OC)c3)n2C)n(CC)c1=O,3.19
10,COc1ccc(N(C(=O)c2ccccc2)S(=O)(=O)c2cc(OC)ccc2OC)cc1,-2.07
11,CNC(=O)c1ccccc1Sc1ccc2c(/C=C/c3ccccn3)n[nH]c2c1,8.44 and 13.2
12,COc1cc2c(Oc3ccc4[nH]c(C)cc4c3F)ncnc2cc1OCCCN1CCCC1,12.3
13,CC(C(=O)Nc1cccc(/N=C/c2c(O)ccc3ccccc23)c1)c1ccccc1 (stereo not given),3.72
14,CN(C)C(=O)n1nnnc1Cc1ccc(-c2ccccc2)cc1,10.3
15,C[C@@]1(C(=O)Nc2ccc(F)nc2)CCCN1c1nc(Nc2cc(C3CC3)n[nH]2)c2cccn2n1,5.79
16,c1ccc(-c2nnc(N3CCOCC3)nc2-c2ccccc2)cc1,-1.34
17,C[C@@H]1O[C@@H](Oc2cc(O)c3c(=O)c(O[C@@H]4O[C@@H](C)[C@H](O[C@@H]5O[C@@H](C)[C@H](O)[C@@H](O)[C@H]5O)[C@@H](O)[C@H]4O)c(-c4ccc(O)cc4)oc3c2)[C@H](O)[C@H](O)[C@H]1O,5.9
18,COc1ccc(-c2cc(=O)c3c(O)cc(OC)c(OC)c3o2)c(OC)c1,-4.83
19,CN1CCN(c2nc(C3=C(c4c[nH]c5ccccc45)C(=O)NC3=O)c3ccccc3n2)CC1,-0.285
20,CC(N)C(=O)OC(C)(C)Cc1ccc(Cl)cc1 (stereo not given),-2.3
21,CC[C@H](Nc1ncnc2[nH]cnc12)c1nc2cccc(F)c2c(=O)n1-c1ccccc1,-16.8
22,CC(C)c1ccccc1Cc1cc(C(=O)Nc2ccc(S(=O)(=O)c3ccccc3C(C)(C)C)cc2)c(O)c(O)c1O,-2.24
23,OC[C@H](Cc1ccccc1)Nc1nc(Oc2ccc3c(c2)CCC3)nc2c1ncn2Cc1ccc(-c2ccccc2)cc1,7.52
24,COc1c(OC)c(O)c2c(=O)c(O)c(-c3ccccc3)oc2c1OC,5.45
25,CN(C)CCC=C1c2ccccc2COc2ccccc21,-7.17
26,O=Nc1c(-c2c(O)[nH]c3cc(Br)ccc23)[nH]c2ccccc12,-13.2
27,Cc1nc(Nc2ncc(C(=O)Nc3c(C)cccc3Cl)s2)cc(N2CCN(CCO)CC2)n1,19.8
28,C[C@@H](Oc1cc(-c2cnn(C3CCNCC3)c2)cnc1N)c1c(Cl)ccc(F)c1Cl,7.6

# Same assay, conditions: 5 µM; 24 h; macrophage state: M2-polarized (IL-4 + IL-13), cytokines present during treatment
row,Structure (SMILES),cell shape (Z-score)
1,N#CN=C(NCCCCCCOc1ccc(Cl)cc1)Nc1ccncc1,-5.22
2,OCc1ccc(-c2ccc(-c3ccc(CO)s3)o2)s1,-20.9
3,CC1Nc2ccc(Cl)cc2S(=O)(=O)N1 (stereo not given),-1.89
4,CCC[C@H](NC(=O)/C(C#N)=C/c1cccc(Br)n1)c1ccccc1,-2.53
5,O=C(CCCc1ccc(-c2ccccc2F)cc1)Nc1ccc(O)cc1,-9.79
6,CC(=O)N[C@@H](C(=O)O[C@H]1CCC(C)(C)[C@@H]2CCC3=C(COC3=O)[C@@]12C)C(C)C,-0.761
7,O=C(Nc1ccc([N+](=O)[O-])cc1Cl)c1cc(Cl)ccc1O,-8.05
8,NC(N)=Nc1nc(CSCC/C(N)=N/S(N)(=O)=O)cs1,0.285
9,c1ccc2cc(C3=NCCN3)ncc2c1,0.271
10,COC(=O)C[C@@H]1C(C(=O)O)=CO[C@@H](O[C@@H]2O[C@H](CO)[C@@H](O)[C@H](O)[C@H]2O)/C1=C\COC(=O)/C=C/c1ccccc1,-7.78
11,O=C(Nc1ccc([N+](=O)[O-])cc1Cl)c1cc(Cl)ccc1O [Niclosamide.2mM],-6.52
12,CN(C)CCC=C1c2ccccc2COc2ccccc21,-5.83
